Screening data (PubChem BioAssay)
An excerpt weighted towards active compounds, which were near 21% of everything screened.
Shiga toxin inh = inhibitors of Shiga toxin in Vero cells; Vero cells, Shiga toxin protein synthesis inhibition reporter; inhibition, % at 38.7 µM; 290,000 compounds, 9.2% hits; AID 2315; in the data active = inhibition mostly above about 28%, no sharp cut-off; inactive = mostly below about 43%; note: 0% is about no effect
Pf growth 96h = P. falciparum growth inhibition at 96 hour, primary screen for plastid delayed-death inhibitors. P. falciparum luciferase reporter growth, 96 h. Potency, µM (titrated, usually from 28.7 µM), inactives show at the highest dose activity change, negative = inhibition, actives largely listed as inhibitors. 320,000 compounds, 6.9% hits. AID 504834; note: potency is the fitted concentration of half-maximal effect; % is set by controls: 0 for no effect and ±100 for the full control effect
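Infected RBCs, 2% Hct / 0.05% parasitemia final; luciferase-reporter P. falciparum; cpd 96 h, 37 C, 5% CO2; luciferase detection reagent; luminescence.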
Cycloheximide cs = counter-screen hit for Shiga toxin inhibitors, cycloheximide; cell reporter, cycloheximide protein synthesis inhibition counterscreen; 300,000 compounds, 12% hits; max response, %; in the data active = max response mostly above about 13%, no sharp cut-off; inactive = mostly below about 14%; note: read at 38.3 µM for the half of the compounds with a filed dose; 0% is about no effect
HCMV antiviral = blocks human cytomegalovirus replication; AID 1259415; HFF cells, HCMV-luciferase reporter, 72 h; active compounds read low; activity change, negative = inhibition, % at 57.5 µM; 410,000 compounds, 4.5% hits; in the data active = activity change below about -60%; inconclusive = no clear call, values can overlap the other calls; inactive = above about -39%; note: % is set by controls: 0 for no effect and ±100 for the full control effect
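HFF cells seeded 16 h at 37C, treated with compounds, infected with luciferase-reporter HCMV at MOI 1 PFU/cell; luciferase read at 72 h post infection, normalized to buffer-only and Salinomycin controls.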
Pf growth 48h = P. falciparum growth inhibition at 48 hours (one generation); P. falciparum luciferase growth in erythrocytes, 48 h; Potency, µM (titrated, usually from 28.7 µM), inactives show at the top dose activity change, negative = inhibition, usual class: inhibitors; AID 504832; 310,000 compounds, 5.9% hits; note: potency is the fitted concentration of half-maximal effect; % is set by controls: 0 for no effect and ±100 for the full control effect
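Cell-based growth assay: transgenic P. falciparum expressing firefly luciferase, cultured in red cells within RPMI 1640 containing 0.5% w/v Albumax, 24 mM bicarbonate and gentamycin. A drop in luciferase activity indicates inhibition.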
HCV inh = inhibitors of hepatitis C virus infection. Huh7.5.1 HCVcc-Cre infection, luciferase reporter, 44 h. Potency, µM (titrated, usually from 41.8 µM), for the others: at the highest dose activity change, negative = inhibition, hits mostly inhibitors. 340,000 compounds, 3.4% hits; note: potency is the fitted concentration of half-maximal effect; % is set by controls: 0 for no effect and ±100 for the full control effect
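Seed cells (1,000/well) for 4 h; treat with compound and infect with HCVcc-Cre, moi about 0.5. Incubate 44 h, then detect luciferase activity.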
* marks the source's active call; other numbers are inactive results; [ ] = dose if it differs, or a comment. Unless noted, calls come from the whole dose curve; as a rule, active = well fitted inhibition curve with a large enough effect; inconclusive = small, poorly fitted or top-dose-only effect, or another doubt; inactive = no such curve, though single readings can be large or run the other way.

Results for COc1cncc(C#Cc2ccccn2)c1 ?
HCMV antiviral: 8.3

Results for O=c1c(-c2nc3ccccc3s2)cccn1Cc1ccccc1 ?
Shiga toxin inh: 101.7*; Pf growth 96h: 196.6%; Cycloheximide cs: 51.2*; HCMV antiviral: 129.0; Pf growth 48h: 300.2%; HCV inh: -29.5%

Results for CSc1ccc(CNC(=O)CCn2ccc3cc(S(=O)(=O)N4CCCC4)ccc32)cc1 ?
Shiga toxin inh: -4.1; Pf growth 96h: inconclusive; Cycloheximide cs: -2.9; HCMV antiviral: 0.0; Pf growth 48h: inconclusive; HCV inh: inconclusive

Results for COc1ccc(/C=N/NC(=O)CSCc2ccc([N+](=O)[O-])cc2)cc1OC ?
Shiga toxin inh: -16.5; Pf growth 96h: 58.6%; Cycloheximide cs: 2.1; HCMV antiviral: 1.2; Pf growth 48h: -25.4%; HCV inh: 19.5%

Results for CC(C)(C)c1ccc(OCC(=O)NCC(c2cccs2)N2CCOCC2)cc1 (stereo unspecified) ?
Pf growth 96h: inconclusive; HCMV antiviral: -33.3; Pf growth 48h: inconclusive; HCV inh: inconclusive

Results for O=[N+]([O-])c1cccc(/C=N\N=C2c3ccccc3-c3ccccc32)c1O ?
Shiga toxin inh: -2.8; Pf growth 96h: inactive; Cycloheximide cs: 6.8; HCMV antiviral: inconclusive; Pf growth 48h: -0.2%; HCV inh: inconclusive

How did COc1cccc(NC(=O)Nc2ccc(C)c(Cl)c2)c1 do in these assays?
Shiga toxin inh: 78.1*; Pf growth 96h: 37.9%; Cycloheximide cs: 45.4*; HCMV antiviral: -14.0; Pf growth 48h: -68.4%; HCV inh: -20.9%

How did CNC[C@H](Cc1ccccc1)NC[C@@H](Cc1cccc2ccccc12)NCCc1ccc(C)cc1 do in these assays?
Shiga toxin inh: -15.8; Pf growth 96h: 2.94µM*; Cycloheximide cs: -7.9; HCMV antiviral: inconclusive; Pf growth 48h: 2.62µM*; HCV inh: 13.8%

How did Cc1cccc(-c2noc(Cc3ccccc3)n2)c1 do in these assays?
Shiga toxin inh: 99.8*; Pf growth 96h: 82.5%; Cycloheximide cs: 55.7*; HCMV antiviral: 4.0; Pf growth 48h: 58.2%; HCV inh: -13.1%

How did COc1cc(OC)c(NC(=O)CSC2=Nc3ccccc3N=C(c3ccc(F)cc3)C2)cc1Cl do in these assays?
HCMV antiviral: 18.6

How did COc1ccccc1/C=N/NC(=O)c1ccc2c(c1)OCO2 do in these assays?
Shiga toxin inh: 81.3*; Pf growth 96h: inconclusive; Cycloheximide cs: 23.7*; HCMV antiviral: 3.6; Pf growth 48h: inconclusive; HCV inh: -4.8%

What do the screens show for `COc1cccc(-c2nc3ccccc3s2)c1`?
Shiga toxin inh: 74.1*; Pf growth 96h: inactive; Cycloheximide cs: 37.7*; HCMV antiviral: 225.0; HCV inh: -18.6%

What do the screens show for `CCN1c2ccccc2-c2nc3ccccc3n2C1c1ccccn1` (stereo unspecified)?
Shiga toxin inh: 32.6; Pf growth 96h: inconclusive; Cycloheximide cs: 1.7; HCMV antiviral: -17.4; Pf growth 48h: inconclusive; HCV inh: inconclusive

Results for O=C(Cn1nnc2ccccc21)NCc1ccccc1 ?
Shiga toxin inh: 63.9*; Pf growth 96h: -4.3%; Cycloheximide cs: 59.8*; HCMV antiviral: 116.7; Pf growth 48h: 298.5%; HCV inh: -1.0%

What do the screens show for `OCC(O)C1OC(Nc2ccc(Cl)cc2)C(O)C1O` (stereo unspecified)?
Shiga toxin inh: -3.1; Pf growth 96h: 4.3%; Cycloheximide cs: -2.1; HCMV antiviral: -18.2; Pf growth 48h: 4.1%; HCV inh: 11.3%

How did CCOC(=O)C1=C(O)/C(=C/c2ccc(-c3ccccc3C(=O)O)o2)SC1=Nc1ccc(C)cc1 do in these assays?
Shiga toxin inh: -5.9; Pf growth 96h: 0.928µM*; Cycloheximide cs: -2.0; HCMV antiviral: -18.8; Pf growth 48h: inconclusive; HCV inh: -1.8%

Results for Cc1cc(=O)n(Cc2cccc(Br)c2)c2c1c(C)nn2-c1ccccc1 ?
HCMV antiviral: 6.9

What do the screens show for `COc1ccc(NC(=S)NCc2cccnc2)cc1`?
Shiga toxin inh: -23.9; Pf growth 96h: 72.1%; Cycloheximide cs: -5.0; HCMV antiviral: -2.1; Pf growth 48h: 1.9%; HCV inh: 12.4%

How did Cc1nc2ccc(NC(=O)N3CCN(c4ccccn4)CC3)cc2s1 do in these assays?
Shiga toxin inh: 70.1; Pf growth 96h: inconclusive; Cycloheximide cs: 6.6; HCMV antiviral: -39.5; Pf growth 48h: -16.0%; HCV inh: 2.5%

How did Cc1cc(C)nc(SCC2COc3ccccc3O2)n1 (stereo unspecified) do in these assays?
Shiga toxin inh: 78.6*; Pf growth 96h: 87.0%; Cycloheximide cs: 24.2; HCMV antiviral: 30.6; Pf growth 48h: 40.7%; HCV inh: -3.0%

What do the screens show for `Cc1ccc(NC(=S)N2CCCC2)cc1C`?
Shiga toxin inh: 32.9; Pf growth 96h: 8.1%; Cycloheximide cs: 25.0*; HCMV antiviral: -32.6; Pf growth 48h: 48.9%; HCV inh: -2.2%

Results for O=C1C=C(c2ccccc2)C[C@H](c2cccs2)[C@H]1n1nnc([N+](=O)[O-])n1 ?
Shiga toxin inh: 9.6; Pf growth 96h: 8.28µM*; Cycloheximide cs: -2.0; HCMV antiviral: inconclusive; Pf growth 48h: 1.85µM*; HCV inh: inconclusive

Results for CCc1cc2c(COC(=O)c3cccc(NS(C)(=O)=O)c3)cc(=O)oc2cc1O ?
Shiga toxin inh: -7.2; Pf growth 96h: 5.22µM*; Cycloheximide cs: -3.1; HCMV antiviral: 54.7; Pf growth 48h: inconclusive; HCV inh: inconclusive

Results for CCOc1ccccc1/C=N/NC(=O)c1nnn(-c2nonc2N)c1CN1CCCC1 ?
Shiga toxin inh: 0.2; Pf growth 96h: 32.8%; Cycloheximide cs: -0.8; HCMV antiviral: 53.4; Pf growth 48h: -1.0%; HCV inh: inconclusive

How did COc1ccc(Cc2c(C3CCCCC3)nc3ccc(C)cn23)c(C)c1 do in these assays?
HCMV antiviral: 10.8

How did CC1=CC(C)(C)Nc2ccc(OC(=O)c3ccco3)cc21 do in these assays?
Shiga toxin inh: 37.6; Pf growth 96h: 9.28µM*; Cycloheximide cs: 17.3*; HCMV antiviral: -81.8*; Pf growth 48h: 11.7µM*; HCV inh: inconclusive

What do the screens show for `COc1ccc(CN(Cc2cccnc2)S(=O)(=O)c2ccc(-n3cnnn3)c(OC)c2)cc1`?
Shiga toxin inh: -3.9; Pf growth 96h: 21.9%; Cycloheximide cs: -0.6; HCMV antiviral: -11.1; Pf growth 48h: 11.7µM*; HCV inh: -10.5%

How did COc1ccc(CCn2c(-c3ccccc3)nc3c(c(=O)c4ccccc4n3C)c2=O)cc1 do in these assays?
Shiga toxin inh: -11.9; Pf growth 96h: inconclusive; Cycloheximide cs: -2.1; HCMV antiviral: 22.9; Pf growth 48h: 0.0%; HCV inh: 5.9%

Results for COc1ccccc1C=Cc1ccnc2ccccc12 ?
HCMV antiviral: 45.8; HCV inh: inconclusive
